Consider 23 molecules from PubChem BioAssay (Tox21).

The nature of assay [1]: A CellTox Green Cytotoxicity Assay to monitor cytotoxicity in HEK293 cells - 32 hour (AID 1224881). Further: nearly all actives have a fitted effect of over 40% in size. Further: potency means the concentration at half of the fitted maximal effect. In short, it runs like this:
(§1)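 Each value comes from one timepoint of a single continuous run in which HEK293 cells with CellTox Green were exposed to compound for up to 40 h at 37 C, dye fluorescence rising with cell death.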

Assay [2] is described as follows: A CellTox Green Cytotoxicity Assay to monitor cytotoxicity in HepG2 cells - 0 hour (AID 1224882). Further: nearly all actives have a fitted effect of over 35% in size. In short, it runs like this: (§2)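 Continuous culture of HepG2 cells with a membrane-impermeant DNA dye; rising fluorescence marks dead cells. Compound exposure lasted up to 40 h at 37 C, with reads every 8 h from 0 h.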
Assay [3] can be described thus: A CellTox Green Cytotoxicity Assay to monitor cytotoxicity in HepG2 cells - 32 hour (AID 1224883). Further: nearly all actives have a fitted effect of over 50% in size. Further: potency means the concentration at half of the fitted maximal effect. In short, it runs like this: as §2
A short description of assay [4]: A CellTox Green Cytotoxicity Assay to monitor cytotoxicity in HEK293 cells - 8 hour (AID 1224884). Further: nearly all actives have a fitted effect of over 35% in size. Further: potency means the concentration at half of the fitted maximal effect. In short, it runs like this: as §1
Assay [5] in a line: qHTS RealTime-Glo MT Cell Viability Assay in HepG2 cells - 16 hour (AID 1224885). Further: nearly all actives have a fitted effect of over 50% in size. Further: potency means the concentration at half of the fitted maximal effect. In outline:
(§3)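 HepG2 suspension premixed with RealTime-Glo reagents is plated at 600 cells per well and left 5 h at 37 C/5% CO2. Compounds in DMSO then go in, and bioluminescence reflecting viable cell number is recorded over 40 h.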
In general terms: Quantitative high-throughput screening tests each substance at several concentrations.

Assay [6] is described as follows: qHTS RealTime-Glo MT Cell Viability Assay in HEK293 cells - 24 hour (AID 1224886). Further: nearly all actives have a fitted effect of over 50% in size. Further: potency means the concentration at half of the fitted maximal effect. In short, it runs like this:
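Reads taken at 0, 8, 16, 24, 32 and 40 h from the same wells. HEK293 cells (600/well) carried RealTime-Glo reagents from seeding, with compound added after a 5 h settle at 37 C.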

Assay [7] in a line: qHTS RealTime-Glo MT Cell Viability Assay in HEK293 cells - 8 hour (AID 1224887). Further: nearly all actives have a fitted effect of over 50% in size. Further: potency means the concentration at half of the fitted maximal effect. In short, it runs like this:
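qHTS format; HEK293 cells with NanoLuc/prosubstrate reagent, 37 C/5% CO2 for 5 h pre-dosing; compounds 23 nL in DMSO; luminescence at each time point reflects viable cells.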

The nature of assay [8]: A CellTox Green Cytotoxicity Assay to monitor cytotoxicity in HEK293 cells - 16 hour (AID 1224888). Further: nearly all actives have a fitted effect of over 35% in size. Further: potency means the concentration at half of the fitted maximal effect. In short, it runs like this: as §1
Assay [9] can be described thus: qHTS RealTime-Glo MT Cell Viability Assay in HepG2 cells - 0 hour (AID 1224889). Further: nearly all actives have a fitted effect of over 50% in size. In short, it runs like this: as §3
The nature of assay [10]: A CellTox Green Cytotoxicity Assay to monitor cytotoxicity in HepG2 cells - 8 hour (AID 1224890). Further: nearly all actives have a fitted effect of over 45% in size. Further: potency means the concentration at half of the fitted maximal effect. In short, it runs like this:
as §2

Inconclusive results are not listed. Active and inactive are the calls of the source. The call rests on the fitted dose curve; in most records, active means well fitted curve in the direction sought with a large enough effect in the repeat runs; inconclusive means weak or mixed curves; inactive means no such curve, though single readings can be large; an effect the other way counts as inactive or inconclusive.

As to `Cc1cscn1`, the Potency result in [1], in [2], in assay [3], in assay [4], in assay [5] and in [6] was “inactive” in each case. In addition, the Potency entry in assay [7], in [8], in assay [9] and in assay [10] was “inactive” each time.
For the molecule `CCOC(=O)[C@H](CCc1ccccc1)N[C@@H](C)C(=O)N(CC(=O)O)C1Cc2ccccc2C1`, the Potency entry in [1], in assay [2], in assay [3], in assay [4], in [5] and in assay [6] was “inactive” throughout. The Potency result in [7], in [8], in assay [9] and in assay [10] was “inactive” in each case.
On to `Cc1cc(C)c(N)cc1C`, for which the Potency entry in assay [1], in assay [2], in assay [3], in assay [4], in assay [5] and in [6] was “inactive” throughout. The Potency result in [7], in assay [8], in [9] and in [10] was “inactive” each time.
Regarding `C/C=C/C=C/C=O`, the Potency entry in assay [1], in [2], in assay [3], in assay [4], in assay [5] and in [6] was “inactive” throughout. Moreover, the Potency entry in [7], in [8], in [9] and in assay [10] was “inactive” in each case.
For `Oc1cccc(Nc2ccccc2)c1`, the Potency entry in assay [1], in assay [2], in assay [3], in assay [4], in [5] and in assay [8] was “inactive” in each case. In addition, the Potency result in assay [9] and in [10] was “inactive” throughout. Moreover, the Potency in [6] is 14.4 µM (active); in assay [7] it was 11.4 µM (active).
On to `Brc1cc(Br)c(Oc2cc(Br)c(Br)cc2Br)cc1Br`, for which the Potency result in assay [1], in assay [2], in [3], in assay [4], in assay [5] and in assay [6] was “inactive” each time. Further, the Potency entry in assay [7], in [8], in [9] and in [10] was “inactive” in each case.
As for `CCOc1ccc(Cc2nccc3cc(OCC)c(OCC)cc23)cc1OCC`, the Potency result in assay [1], in assay [2], in [4], in assay [8], in assay [9] and in [10] was “inactive” in each case. For the same molecule, the Potency in [3] was 5.35 µM (active); in assay [5], 19 µM (active); in assay [6], 7.56 µM (active); in assay [7], 10.7 µM (active).
Regarding `C=C1C[C@@]23CC[C@H]4[C@@](C)(CCC[C@@]4(C)C(=O)O[C@@H]4O[C@H](CO)[C@@H](O)[C@H](O)[C@H]4O)[C@@H]2CC[C@]1(O[C@@H]1O[C@H](CO)[C@@H](O)[C@H](O[C@@H]2O[C@H](CO)[C@@H](O)[C@H](O)[C@H]2O)[C@H]1O[C@@H]1O[C@H](CO)[C@@H](O)[C@H](O)[C@H]1O)C3`, the Potency entry in [1], in assay [2], in assay [3], in assay [4], in assay [5] and in assay [6] was “inactive” throughout. The Potency result in assay [7], in assay [8], in assay [9] and in assay [10] was “inactive” each time.
Consider `O=C(/C=C/c1ccc(O)c(O)c1)O[C@@H]1C[C@@](OC(=O)/C=C/c2ccc(O)c(O)c2)(C(=O)O)C[C@@H](O)[C@@H]1O`, for which the Potency entry in assay [1], in assay [2], in assay [3], in assay [4], in assay [5] and in assay [6] was “inactive” in each case. Besides, the Potency entry in assay [7], in [8], in assay [9] and in [10] was “inactive” in each case.
Turning to `NC(=O)c1ccncc1`, the Potency entry in assay [1], in [2], in assay [3], in assay [4], in [5] and in [6] was “inactive” in each case. Besides, the Potency entry in assay [7], in assay [8], in assay [9] and in assay [10] was “inactive” each time.
Turning to `CN(C)CCN1C(=O)c2ccccc2N(C)c2ccccc21`, the Potency entry in assay [1], in assay [2], in [3], in assay [4], in [5] and in [6] was “inactive” throughout. The Potency result in [7], in assay [8], in assay [9] and in assay [10] was “inactive” throughout.
With `CCC(C)COC(C)=O` (stereo not given), the Potency entry in [1], in [2], in assay [3], in assay [4], in [5] and in assay [6] was “inactive” in each case. For the same molecule, the Potency entry in assay [7], in assay [8], in [9] and in assay [10] was “inactive” throughout.
For `O=C(O)CCCCCCCCCCCBr`, the Potency result in assay [1], in assay [2], in assay [3], in assay [4], in assay [5] and in assay [6] was “inactive” throughout. In addition, the Potency result in assay [7], in assay [8], in assay [9] and in assay [10] was “inactive” throughout.
For `C1COC1`, the Potency entry in [1], in [2], in assay [3], in assay [4], in assay [5] and in assay [6] was “inactive” in each case. The Potency result in [7], in assay [8], in assay [9] and in assay [10] was “inactive” throughout.
In the case of `CO[C@]1(NC(=O)CSC(F)F)C(=O)N2C(C(=O)O)=C(CSc3nnnn3CCO)CO[C@H]21`, the Potency result in [1], in assay [2], in [3], in assay [4], in assay [5] and in assay [6] was “inactive” each time. For the same molecule, the Potency entry in assay [7], in assay [8], in [9] and in assay [10] was “inactive” in each case.
In the case of `CC1(C)S[C@@H]2[C@H](NC(=O)C(c3ccccc3)S(=O)(=O)O)C(=O)N2[C@H]1C(=O)O` (stereo not given in full), the Potency result in assay [1], in assay [2], in [3], in [4], in [5] and in assay [6] was “inactive” in each case. Moreover, the Potency result in assay [7], in [8], in assay [9] and in assay [10] was “inactive” each time.
Consider `O=C1c2ccccc2C(=O)c2c(O)c(O)cc(O)c21`, for which the Potency entry in assay [1], in [2], in [3], in assay [4], in assay [5] and in assay [6] was “inactive” each time. The Potency entry in assay [7], in assay [8], in assay [9] and in assay [10] was “inactive” each time.
With `CCCCCCCCC(CCCCCC)C(=O)O` (stereo not given), the Potency entry in assay [1], in assay [2], in assay [4], in assay [5], in assay [6] and in assay [7] was “inactive” each time. The Potency entry in assay [8], in assay [9] and in assay [10] was “inactive” in each case. Also, the Potency in [3] is 61.6 µM (active).
Turning to `O=C(O)c1cccc(-c2noc(-c3ccccc3F)n2)c1`, the Potency entry in [1], in assay [2], in assay [3], in [4], in [5] and in assay [6] was “inactive” in each case. Also, the Potency entry in assay [7], in assay [8], in [9] and in [10] was “inactive” throughout.
Regarding `NCCNCCO`, the Potency result in assay [1], in [2], in assay [3], in [4], in assay [5] and in assay [6] was “inactive” throughout. The Potency entry in assay [7], in assay [8], in assay [9] and in assay [10] was “inactive” in each case.
Take `CCC(=O)OC`: the Potency entry in assay [1], in [2], in [3], in assay [4], in [5] and in assay [6] was “inactive” in each case. The Potency result in assay [7], in [8], in assay [9] and in [10] was “inactive” each time.
Take `CC(C)COCC(CN(Cc1ccccc1)c1ccccc1)N1CCCC1` (stereo not given): the Potency in assay [1] was 23.9 µM (active); in assay [3] it was 21.3 µM (active); in assay [4], 21.3 µM (active); in assay [5], 21.3 µM (active); in assay [6], 15.1 µM (active); in assay [7], 15.1 µM (active). Further, the Potency in assay [8] and in [10] was 23.9 µM (active) throughout. Further, the Potency entry in assay [2] and in [9] was “inactive” throughout.
As for `CCCCCC[C@@H](O)C/C=C\CCCCCCCC(=O)OCC(O)CO` (stereo not given in full), the Potency result in [1], in assay [2], in assay [3], in assay [4], in [5] and in [6] was “inactive” each time. Also, the Potency result in [7], in assay [8], in [9] and in assay [10] was “inactive” each time.
